GRK2 aptamer HTS: blocks RNA aptamer binding to human GRK2 | inhibition of aptamer binding, % at 10 µM | AID 488847 | actives 0.59% (n = 330,000) | bead flow cytometry, FAM-aptamer displacement from GRK2 | P25098;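 active = inhibition of aptamer binding above 40%, roughly 3 SD of noise, on plates passing a quality check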;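 also: median bead fluorescence of bound FAM aptamer so fluorescent compounds give negative values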
NadD inh: NadD (S. aureus) enzyme inhibition | inhibition, % at 20 µM | purified NadD enzyme, colorimetric absorbance read-out | actives 0.78% (n = 360,000); in the data active = inhibition above about 26%
Exocytosis inh: blocks lytic granule exocytosis. TALL-104 LAMP-1 surface exposure, flow cytometry; cells stimulated with thapsigargin and PMA. inhibition, % at 10 µM. actives 0.66% (n = 360,000);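 active = inhibition above about 55%, limit read from the data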
Beta2AR agonist: agonists of human beta-2 adrenergic receptor inducing internalization; P07550; Am2.2-beta2AR cells, FAP receptor internalization, flow cytometry; response, % (concentration not given with the values); actives 0.43% (n = 340,000); AID 504454;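 active = response above a set limit, near 3 SD of response in nonfluorescent compounds, cut at about 42% in these data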
PP1 inh: blocks human PP1-alpha phosphatase, a PP5 counter-screen. actives 0.9% (n = 320,000). purified PP1alpha, OMFP fluorescence. inhibition, % at 6.7 µM;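 active = inhibition above the mean inhibition of all tested compounds plus 3 SD, computed separately for each screening campaign, cut at about 15% in these data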
GRK2 inh confirm: human GRK2 inhibition confirmation, cherry pick 1. aptamer displacement, % at 10 µM. bead-bound GRK2, FAM-aptamer displacement, flow cytometry. actives 4% (n = 2,000). shares compounds with GRK2 aptamer HTS. AID 504451;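 active = aptamer displacement above 40%, near three times the noise of non-fluorescent compounds, on plates passing quality checks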;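 also: negative values mostly reflect intrinsic compound fluorescence rather than true enhancement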
Aptamer quench SP: aptamer fluorescence quenching in GRK2 counter-screen | shares compounds with GRK2 aptamer HTS | Carboxyfluorescein RNA aptamer on beads, flow cytometry quenching; stronger effect = lower value | fluorescence response (% of DMSO), % at 10 µM | 2,000 tested, under 10 active | AID 504580;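 active = compounds that quench the bead-bound fluorescent RNA probe, cutting fluorescence to under half of the solvent control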;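 also: counterscreen run without GRK2 so only probe quenching by compound is measured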
GRK2 confirm 2: confirmation of human GRK2 inhibitors binding RNA aptamer site; shares compounds with GRK2 aptamer HTS; bead-bound GRK2, FAM-aptamer displacement, flow cytometry; inhibition of aptamer binding, % at 10 µM; 360 tested, under 10 active; AID 504782;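 active = inhibition of aptamer binding above 40%, about triple the noise seen with nonglowing compounds, on plates passing quality control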;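 also: negative values mostly come from compounds that fluoresce themselves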
FAM quench SP: quenches fluorescent RNA aptamer, GRK2 hit artifact | fluorescence response vs DMSO, % at 10 µM | carboxyfluorescein RNA aptamer beads, flow cytometry quenching; stronger effect = lower value | 360 tested, under 10 active | shares compounds with GRK2 aptamer HTS;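 active = response vs DMSO under 50%, meaning signal dropped by over half, treated as fluorescence quencher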;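 also: labelled aptamer on streptavidin beads without GRK2 as a quench counter-screen; 100% = bead fluorescence of DMSO wells and lower means quenching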
The depositor's hits bear a star; / = no result given. Shown are actives, neighbours in structure and some others; about 2.9% of the full set was active somewhere.

SMILES	GRK2 aptamer HTS	NadD inh	Exocytosis inh	Beta2AR agonist	PP1 inh	GRK2 inh confirm	Aptamer quench SP	others
O=C(CNC(=O)c1ccccc1F)N/N=C/c1ccc2c(c1)OCO2	82*	-5	2	-4	2	-2	101
CC1=NN(c2ccc(C)cc2)C(=O)/C1=C/c1ccc(-c2cc([N+](=O)[O-])ccc2O)o1	/	27	31	34	/	/	/
Cc1ccc(Oc2ncccc2C(=O)NCC(=O)O)cc1	/	8	4	3	-2	/	/
COc1ccccc1NC(=O)CCS(=O)(=O)c1ccccc1	0	-2	-1	-5	-3	/	/	GRK2 confirm 2=-9;FAM quench SP=102
Cc1cc(C)n(/N=C/c2ccccc2)c(=O)c1C#N	1	7	-2	-13	-4	/	/
O=c1c2c3c(sc2n(CCN2CCCC2)c(=O)n1Cc1ccco1)CCCCC3	0	2	-1	-2	4	/	/
COc1ccc(N=C2NC(=O)/C(=C/C=C/c3ccccc3)S2)cc1	2	27	2	19	-2	/	/
CC1=C(C(=O)OCc2ccccc2)C(c2cccc(F)c2)NC(=O)N1 (centres undefined)	51*	-1	51	-5	1	5	82
O=C(CNC(=O)[C@@H]1Cc2ccccc2CN1)Nc1ccc2c(c1)OCCO2	0	3	2	6	-2	/	/
CC1(c2cccc(Br)c2)NC(=O)N(CC(=O)c2ccc3c(c2)OCO3)C1=O (centres undefined)	/	0	-14	/	/	/	/
OCC[C@@H]1C[C@H](O)[C@@H](O)[C@@]2(OCCc3ccccc32)O1	3	1	-8	3	-4	/	/
COC(=O)C1=C(CSc2nc3ccccc3s2)NC(=O)NC1c1ccc(F)cc1 (centres undefined)	17	3	-2	10	5	/	/
CCN(CC)CCCN(C(=O)c1ccco1)c1nc(-c2ccc(Cl)cc2)cs1	66*	-6	51	10	6	-15	99
Cc1cc(Cl)c2oc(C(=O)N(C)Cc3nccn3C)c(C)c2c1	/	-1	-1	-2	/	/	/
CC(=O)Nc1ccc(NC(=O)[C@@H](NC(=O)N2C[C@H]3C[C@@H](C2)c2cccc(=O)n2C3)C(C)C)cc1	1	-3	-2	3	-4	/	/
Cc1cc2ccccc2n1CCNC(=O)C1CCCC1	99*	3	-2	10	4	-1	100	GRK2 confirm 2=-1;FAM quench SP=99
O=C(NN1CCOCC1)c1ccc(Br)s1	69*	-2	2	0	-4	0	102
O=C(COC(=O)c1cncc(Br)c1)NCc1cccs1	3	-3	1	-2	/	/	/
CCC(C)Oc1nc2ccccc2nc1NS(=O)(=O)c1ccccc1 (centres undefined)	82*	-1	2	2	-3	0	101
C=C(C)CN=C1SC(C(=O)Nc2sc3c(c2C(=O)OC)CCC3)C(N)=C1C(N)=O (centres undefined)	0	12	10	9	1	/	/
COC(=O)c1cc(-c2ccc(Br)cc2)n[nH]1	54*	3	0	5	-2	3	96
CN1CCCC(C)(C(=O)Nc2cccc(Oc3ccccc3)c2)C1 (centres undefined)	/	-4	-4	/	/	/	/
COc1ccc(C2C(C#N)=C(N)Oc3cc(N)ccc32)cc1 (centres undefined)	4	-2	-2	-2	/	/	/
CSCc1ccc(C(=O)NCC(c2cccs2)N2CCOCC2)cc1 (centres undefined)	0	-1	17	-2	-8	/	/
O=C1NC(=O)c2cc(NC(=O)C3CCCCC3)ccc21	100*	5	2	2	-4	-9	99
CC(NC(=O)Cc1ccsc1)c1ccc(Cl)cc1Cl (centres undefined)	0	0	-8	-10	1	/	/
Cn1c(OCC2CCCO2)nc2cc(-c3ccccc3)sc2c1=O (centres undefined)	/	5	1	/	/	/	/
CCn1c(C)cc(/C=C2/SC(=S)NC2=O)c1C	0	-4	-4	-1	2	/	/
